Assay outcomes: PubChem BioAssay, National Center for Advancing Translational Sciences (NCATS)
Shiga inhibitor – blocks Shiga toxin action in Vero cells. 9.2% of 290,000 active. inhibition, % at 38.7 µM. Vero cells, Shiga toxin protein synthesis inhibition reporter; in the data active means inhibition mostly above about 28%, no sharp cut-off; inactive means mostly below about 43%; further: 0% is about no effect
CHX counter – counter-screen for Shiga toxin inhibitors: cycloheximide protein synthesis inhibition | max response, % | 12% of 300,000 active | cell reporter, cycloheximide protein synthesis inhibition counterscreen; in the data active means max response mostly above about 13%, no sharp cut-off; inactive means mostly below about 14%; further: read at 38.3 µM for the half of the compounds with a filed dose; 0% is about no effect
Giardia FBPA inh-1 – Giardia lamblia aldolase inhibition. A8B2U2. purified Giardia FBPA. Potency, µM (titrated, usually from 59.6 µM), inactives show top-dose activity, negative = inhibition, usual class: inhibitors. 0.71% of 290,000 active; further: potency means the concentration at half of the fitted maximal effect; on the % scale 0 is the no-effect control and ±100 the full control effect; nearly all actives have a fitted effect of over 55% in size
Target sequence (A8B2U2 whole entry, looked up): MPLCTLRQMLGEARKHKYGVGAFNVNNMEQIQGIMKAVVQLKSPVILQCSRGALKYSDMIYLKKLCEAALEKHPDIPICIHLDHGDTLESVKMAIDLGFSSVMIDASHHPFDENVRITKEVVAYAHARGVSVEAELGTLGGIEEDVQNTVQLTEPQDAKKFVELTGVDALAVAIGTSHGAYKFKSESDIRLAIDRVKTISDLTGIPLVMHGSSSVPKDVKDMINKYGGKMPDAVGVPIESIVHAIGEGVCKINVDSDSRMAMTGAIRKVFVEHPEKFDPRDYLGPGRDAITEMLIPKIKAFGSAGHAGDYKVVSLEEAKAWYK
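Giardia FBPA (40 nM reagent) was preincubated 10 min at RT with compound (up to 57.5 uM final), then substrate plus GAPDH/TPI/NAD/arsenate coupling system with diaphorase/resazurin was added; resorufin fluorescence (525/598 nm) was read after 20 min.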
NS1 inh – influenza NS1 inhibition; Potency, µM (top dose mostly 46.1 µM), without a hit: at the highest dose activity, positive = more growth; 0.4% of 270,000 active; AID 2326; calls by dose curve; further: potency means the concentration at half of the fitted maximal effect; actives are rising curves; nearly all actives have a fitted effect of over 50% in size
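Compounds were scored for reversing the slow growth caused by influenza A NS1 in S. cerevisiae, measured by optical density at 600 nm. Assay medium contained 2% galactose at pH 6.0; NS1-free yeast of the same strain were the positive control.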
LmPK inh – blocks Leishmania mexicana pyruvate kinase activity. Q27686. purified LmPK, Kinase-Glo ATP luminescence, 1 h. Potency, µM (top dose mostly 57.5 µM), without a hit: at the highest dose activity change, negative = inhibition, usual class: inhibitors. 0.37% of 290,000 active; further: potency means the concentration at half of the fitted maximal effect; on the % scale 0 is the no-effect control and ±100 the full control effect
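0.1 nM LmPK, 0.5 mM PEP, 0.1 mM ADP; 50 mM imidazole pH 7.2, 7 mM MgCl2, 50 mM KCl; 1 h RT. Kinase-Glo luminescence readout, normalized to no-enzyme (full inhibition) and uninhibited wells.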
Giardia growth – Giardia lamblia growth inhibition. shares compounds with Giardia FBPA inh-1. Giardia lamblia trophozoite growth inhibition. Potency, µM (titrated, usually from 57.5 µM), without a hit: at the top dose activity change, negative = inhibition, most hits filed as inhibitors. 5% of 1,500 active;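 further: potency means the concentration at half of the fitted maximal effect; trophozoites exposed to compound for 48 h at 37 °C; on the % scale 0 is the no-effect control and ±100 the full control effect; nearly all actives have a fitted effect of over 70% in size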
Mammal cell tox – toxic to mammalian cells in Giardia aldolase counter-screen | shares compounds with Giardia FBPA inh-1 | mammalian cell viability counter-screen, qHTS | Potency, µM (doses to about 57.5 µM), inactives show top-dose viability change, negative = toxicity, hits mostly inhibitors | 4% of 1,500 active | AID 2786;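 further: Chinese hamster ovary cells used as mammalian cytotoxicity surrogate; viability measured as cellular ATP by luminescence; potency means the concentration at half of the fitted maximal effect; compound exposure lasted 48 h before reading; on the % scale 0 is the no-effect control and ±100 the full control effect; nearly all actives have a fitted effect of over 60% in size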
Giardia FBPA inh-2 – confirmation of Giardia fructose-bisphosphate aldolase inhibitors; shares compounds with Giardia FBPA inh-1; purified Giardia aldolase enzyme activity, qHTS; Potency, µM (highest dose often 57.5 µM), for the others: at the top dose activity change, negative = inhibition, most hits filed as inhibitors; 5% of 1,500 active; AID 2787; further: potency means the concentration at half of the fitted maximal effect; on the % scale 0 is the no-effect control and ±100 the full control effect; nearly all actives have a fitted effect of over 45% in size
Rabbit aldolase – selectivity test for Giardia aldolase inhibitors: rabbit aldolase; Potency, µM (series often up to 57.5 µM), without a hit: at the top dose activity, negative = inhibition, actives largely listed as inhibitors; Rabbit muscle FBPA enzyme inhibition, selectivity counter-screen; shares compounds with Giardia FBPA inh-1; AID 2794; 4% of 1,500 active; further: potency means the concentration at half of the fitted maximal effect; on the % scale 0 is the no-effect control and ±100 the full control effect; nearly all actives have a fitted effect of over 60% in size
Target sequence (P00883 whole entry, looked up): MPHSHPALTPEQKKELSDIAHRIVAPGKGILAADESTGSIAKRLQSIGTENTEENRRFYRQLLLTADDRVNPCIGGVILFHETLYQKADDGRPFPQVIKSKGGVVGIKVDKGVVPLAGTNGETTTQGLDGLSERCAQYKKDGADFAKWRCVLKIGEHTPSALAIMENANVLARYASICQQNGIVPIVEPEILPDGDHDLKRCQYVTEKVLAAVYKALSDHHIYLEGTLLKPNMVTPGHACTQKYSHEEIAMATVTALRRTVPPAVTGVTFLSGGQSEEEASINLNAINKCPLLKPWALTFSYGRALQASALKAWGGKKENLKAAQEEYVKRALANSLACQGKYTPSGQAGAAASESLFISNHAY
GAPDH counter – counter-screen for Giardia aldolase inhibitors: GAPDH coupling enzyme | shares compounds with Giardia FBPA inh-1 | GAPDH coupling enzyme counterscreen, biochemical, qHTS | Potency, µM (highest dose often 57.5 µM), for the others: top-dose activity change, negative = inhibition, usual class: inhibitors | 6% of 1,500 active; further: potency means the concentration at half of the fitted maximal effect; on the % scale 0 is the no-effect control and ±100 the full control effect; nearly all actives have a fitted effect of over 55% in size
* = called active by the depositor; ? = inconclusive; / = not tested or not shown; [ ] = remark or other dose. A selection: hits, their analogues and other compounds. The true share with any hit is near 14%. Unless noted, the call rests on the fitted dose curve; in most records, active means well fitted curve in the direction sought with a large enough effect; inconclusive means small, poorly fitted or top-dose-only effect, or another doubt; inactive means no such curve, though single readings can be large; an effect the other way counts as inactive or inconclusive.

SMILES	Shiga inhibitor	CHX counter	Giardia FBPA inh-1	NS1 inh	LmPK inh	Giardia growth	Mammal cell tox	Giardia FBPA inh-2	Rabbit aldolase	GAPDH counter
CCN1CCN(CCCN(Cc2ccco2)C(=S)Nc2cc(Cl)ccc2C)CC1	-10	-3	16µM*	-5%	3%	?	-9%	-4%	7%	10%
Cc1csc(NC(=S)NC(=O)c2ccccc2)n1	61*	22*	7.9µM*	-17%	-11%	?	50µM*	-5%	-7%	-7%
CC1CN(/C=C/C=O)C(C)CC1OC(=O)c1ccccc1 (centres undefined)	-12	-3	-3%	1%	-1%	/	/	/	/	/
COc1ccc(-c2nn(-c3ccccc3)cc2/C=N/O)cc1OC	15	1	4%	-5%	7%	/	/	/	/	/
O=C(NC(=S)Nc1cccnc1)c1ccccc1	71*	28*	13µM*	-4%	-2%	-19%	6%	1%	11%	7%
CCC(C)c1ccccc1NC(=O)C(C)N(C)Cc1cccc(OC)c1 (centres undefined)	24	-2	20µM*	/	2%	?	2%	2%	0%	5%
O=C(CCCc1ccccc1)N=C1SC2CS(=O)(=O)CC2N1c1ccccc1 (centres undefined)	-6	-2	/	8%	9%	/	/	/	/	/
CCC(C)c1ccc(NC(=O)CN(C)CC(=O)Nc2cccc(OC)c2)cc1 (centres undefined)	21	13	16µM*	/	-5%	?	3%	-7%	-3%	-3%
CCOC(=O)c1sc2nc(CSc3ccccc3)nc(N3CCCN(C)CC3)c2c1C	-8	-4	20µM*	0%	-4%	-18%	-17%	4%	-1%	6%
Cc1cc(C)c(NC(=S)N(CCc2ccncc2)C(C)C)c(C)c1	-4	12	10µM*	/	-1%	-6%[38.3 µM]	-13%	3%	2%	-4%
Cc1cc(=O)n2nc(N3CCCC(C(=O)NCc4ccccc4C)C3)sc2n1 (centres undefined)	5	-1	-5%	7%	0%	/	/	/	/	/
O=C(CSc1cccc2cccnc12)Nc1cc(C(=O)O)cc(C(=O)O)c1	-5	-2	25µM*	8%	0%	-1%	-5%	8%	12%	18%
COc1cc(OC)cc(C(=O)NC(=S)Nc2nnn(C)n2)c1	7	-4	3.5µM*	-1%	-9%	-18%[38.3 µM]	-5%	3%	9%	10%
N#Cc1c(N)sc(=S)c2c1CCCC2	-14	-4	18µM*	3%	5%	?	2%	-16%	-15%	-19%
O=C(O)c1ccc(NC(=S)NC(=O)c2cccnc2)cc1	29	4	3.5µM*	12%	1%	-5%[38.3 µM]	-14%	8%	15%	8%
CCN(C(=O)c1ccc2c(Cl)c3c(nc2c1)CCC3)c1ccc(C)c(C)c1	-13	-3	-1%	?	2%	/	/	/	/	/
Cn1c(=O)c2[nH]c(N/N=C(/C#N)C(N)=O)nc2n(C)c1=O	-4	-2	20µM*	-2%	-7%	34%	-5%	5%	2%	-2%
CCOc1ccc2[nH]c(S(=O)(=O)CC)nc2c1Cl	9	13	3.5µM*	-4%	-2%	-18%[38.3 µM]	1%	-11%	-3%	1%
CC(C)C(N)C(=O)NC(Cc1c[nH]c2ccccc12)C(=O)O (centres undefined)	/	/	-14%	/	/	/	/	/	/	/
O=C(CSC(=S)N1CCCC1)c1cc(Br)cc(Br)c1O	2	-2	14µM*	/	2%	?	25µM*	-23%	-26%	?
CCOc1cc(C(=O)NC(=S)Nn2cnnc2)cc(OCC)c1OCC	26	1	16µM*	/	0%	?	3%	2%	14%	-8%
CCCn1cnnc1CNC(=O)C1CCC(=O)N(CCCc2ccccc2)C1 (centres undefined)	0	5	17%	-3%	2%	/	/	/	/	/
CCn1c(SCC(=O)c2ccc(O)c(O)c2)nnc1-c1ccccc1	61	34*	2.2µM*	30%	-3%	-20%	-15%	-27%	-29%	-1%
O=C(Nc1ccccc1)N1CC2(CCN(C(=O)c3cnccn3)CC2)C1	/	/	-1%	/	/	/	/	/	/	/
CS(=O)(=O)Cc1ccc(C(=O)NC2CCSc3ccccc32)cc1 (centres undefined)	3	1	-2%	16%	-2%	/	/	/	/	/
SMILES	Shiga inhibitor	CHX counter	Giardia FBPA inh-1	NS1 inh	LmPK inh	Giardia growth	Mammal cell tox	Giardia FBPA inh-2	Rabbit aldolase	GAPDH counter
NC(=O)COC(=O)CNC(=O)c1sc2ccccc2c1Cl	13	11	-2%	/	-1%	/	/	/	/	/
CC1NC(=O)C(N)CNC(=O)C(C2CCN=C(N)N2)NC(=O)/C(=C/NC(N)=O)NC(=O)C(CNC(=O)CC(N)CCCN)NC1=O (centres undefined)	-3	-7	6%	/	/	/	/	/	/	/
COC(=O)/C(=C/Nc1cccc2ccccc12)[N+](=O)[O-]	53*	28*	?	18%	27%	-19%[38.3 µM]	-15%	?	?	?
CCN(CCCNC(=O)c1nn(C)c2c1CS(=O)(=O)c1ccccc1-2)Cc1ccccc1	3	-3	6%	10%	1%	/	/	/	/	/
O=C1CN(C(=S)NC(=O)c2ccccc2[N+](=O)[O-])CCN1	-7	-1	11µM*	4%	-13%	?	-7%	0%	8%	12%
CCC(C)CCCCC(=O)N[C@@H](CCN)C(=O)N[C@H](C(=O)N[C@@H](CCN)C(=O)N[C@H]1CCNC(=O)C([C@@H](C)O)NC(=O)[C@@H](CCN)NC(=O)[C@H](CCN)NC(=O)[C@H](CC(C)C)NC(=O)[C@@H](CC(C)C)NC(=O)[C@H](CCN)NC1=O)[C@@H](C)O (some centres undefined)	-12	6	-2%	/	/	/	/	/	/	/
Cc1[nH]n(-c2ccccc2)c(=O)c1C=Nc1cnc2ccccc2c1	-18	-2	-12%	-8%	-4%	/	/	/	/	/
